The values that follow come from article PMC9911399, “Two distinct binding modes provide the RNA-binding protein RbFox with extraordinary sequence specificity”.

T1: RBFOX1 RRM (Homo sapiens, UniProt Q9NWB1 109-208)
T1 sequence: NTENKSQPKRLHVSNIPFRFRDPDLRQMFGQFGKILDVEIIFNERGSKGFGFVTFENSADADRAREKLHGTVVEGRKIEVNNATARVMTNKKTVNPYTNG

B1: GGGUACA (DNA:RNA)
RNA: GGGAGACCGGAAUUCAGAUUGUCCGGGUACAUUAAAUCCCGUCGUAGCCACCA
DNA 1: CAATCTGAATTCCGGTCTCCC
DNA 2: TGGTGGCTACGACGGGATT
B2: GUUCUUU (DNA:RNA)
RNA: B1 RNA with G26U, G27U, U28C, A29U, C30U, A31U
DNA 1: CAATCTGAATTCCGGTCTCCC
DNA 2: TGGTGGCTACGACGGGATT
B3: UCUUAUA (DNA:RNA)
RNA: B1 RNA with G25U, G26C, G27U, C30U
DNA 1: CAATCTGAATTCCGGTCTCCC
DNA 2: TGGTGGCTACGACGGGATT
B4: UAGUUAU (DNA:RNA)
RNA: B1 RNA with G25U, G26A, A29U, C30A, A31U
DNA 1: CAATCTGAATTCCGGTCTCCC
DNA 2: TGGTGGCTACGACGGGATT
B5: CCUCUCC (DNA:RNA)
RNA: B1 RNA with G25C, G26C, G27U, U28C, A29U, A31C
DNA 1: CAATCTGAATTCCGGTCTCCC
DNA 2: TGGTGGCTACGACGGGATT
B6: AUAACCC (DNA:RNA)
RNA: B1 RNA with G25A, G26U, G27A, U28A, A29C, A31C
DNA 1: CAATCTGAATTCCGGTCTCCC
DNA 2: TGGTGGCTACGACGGGATT
B7: GGCGCUG (DNA:RNA)
RNA: B1 RNA with G27C, U28G, A29C, C30U, A31G
DNA 1: CAATCTGAATTCCGGTCTCCC
DNA 2: TGGTGGCTACGACGGGATT
B8: GGUGUCA (DNA:RNA)
RNA: B1 RNA with G27U, U28G, A29U
DNA 1: CAATCTGAATTCCGGTCTCCC
DNA 2: TGGTGGCTACGACGGGATT
B9: AAACCAG (DNA:RNA)
RNA: GGGAGACCGGAAUUCAGAUUGUCCAAACCAGUUAAAUCCCGUCGUAGCCACCA
DNA 1: CAATCTGAATTCCGGTCTCCC
DNA 2: TGGTGGCTACGACGGGATT
B10: AACUAGA (DNA:RNA)
RNA: B1 RNA with G25A, G26A, G27C, C30G
DNA 1: CAATCTGAATTCCGGTCTCCC
DNA 2: TGGTGGCTACGACGGGATT
B11: AUUUUUU (DNA:RNA)
RNA: B9 RNA with A26U, A27U, C28U, C29U, A30U, G31U
DNA 1: CAATCTGAATTCCGGTCTCCC
DNA 2: TGGTGGCTACGACGGGATT
B12: GGGAUUC (DNA:RNA)
RNA: B1 RNA with U28A, A29U, C30U, A31C
DNA 1: CAATCTGAATTCCGGTCTCCC
DNA 2: TGGTGGCTACGACGGGATT
B13: GGAAUUC (DNA:RNA)
RNA: B1 RNA with G27A, U28A, A29U, C30U, A31C
DNA 1: CAATCTGAATTCCGGTCTCCC
DNA 2: TGGTGGCTACGACGGGATT
B14: CGGAUUC (DNA:RNA)
RNA: B1 RNA with G25C, U28A, A29U, C30U, A31C
DNA 1: CAATCTGAATTCCGGTCTCCC
DNA 2: TGGTGGCTACGACGGGATT
B15: GGAGUGU (DNA:RNA)
RNA: B1 RNA with G27A, U28G, A29U, C30G, A31U
DNA 1: CAATCTGAATTCCGGTCTCCC
DNA 2: TGGTGGCTACGACGGGATT
B16: CGGAGUG (DNA:RNA)
RNA: B1 RNA with G25C, U28A, A29G, C30U, A31G
DNA 1: CAATCTGAATTCCGGTCTCCC
DNA 2: TGGTGGCTACGACGGGATT
B17: GGGAGUG (DNA:RNA)
RNA: B1 RNA with U28A, A29G, C30U, A31G
DNA 1: CAATCTGAATTCCGGTCTCCC
DNA 2: TGGTGGCTACGACGGGATT
B18: AGUAUUG (DNA:RNA)
RNA: B9 RNA with A26G, A27U, C28A, C29U, A30U
DNA 1: CAATCTGAATTCCGGTCTCCC
DNA 2: TGGTGGCTACGACGGGATT
B19: GCGUCGG (DNA:RNA)
RNA: B1 RNA with G26C, A29C, C30G, A31G
DNA 1: CAATCTGAATTCCGGTCTCCC
DNA 2: TGGTGGCTACGACGGGATT
B20: CGGCUAU (DNA:RNA)
RNA: B9 RNA with A25C, A26G, A27G, C29U, G31U
DNA 1: CAATCTGAATTCCGGTCTCCC
DNA 2: TGGTGGCTACGACGGGATT
B21: AAACACU (DNA:RNA)
RNA: B9 RNA with C29A, A30C, G31U
DNA 1: CAATCTGAATTCCGGTCTCCC
DNA 2: TGGTGGCTACGACGGGATT
B22: GCGCAGU (DNA:RNA)
RNA: B1 RNA with G26C, U28C, C30G, A31U
DNA 1: CAATCTGAATTCCGGTCTCCC
DNA 2: TGGTGGCTACGACGGGATT
B23: GUUGUGG (DNA:RNA)
RNA: B9 RNA with A25G, A26U, A27U, C28G, C29U, A30G
DNA 1: CAATCTGAATTCCGGTCTCCC
DNA 2: TGGTGGCTACGACGGGATT
B24: UGGACCG (DNA:RNA)
RNA: B1 RNA with G25U, U28A, A29C, A31G
DNA 1: CAATCTGAATTCCGGTCTCCC
DNA 2: TGGTGGCTACGACGGGATT
B25: GGGAACG (DNA:RNA)
RNA: B1 RNA with U28A, A31G
DNA 1: CAATCTGAATTCCGGTCTCCC
DNA 2: TGGTGGCTACGACGGGATT
B26: GUUAACG (DNA:RNA)
RNA: B1 RNA with G26U, G27U, U28A, A31G
DNA 1: CAATCTGAATTCCGGTCTCCC
DNA 2: TGGTGGCTACGACGGGATT
B27: GAGAACG (DNA:RNA)
RNA: B1 RNA with G26A, U28A, A31G
DNA 1: CAATCTGAATTCCGGTCTCCC
DNA 2: TGGTGGCTACGACGGGATT
B28: GGAACGU (DNA:RNA)
RNA: B9 RNA with A25G, A26G, C28A, A30G, G31U
DNA 1: CAATCTGAATTCCGGTCTCCC
DNA 2: TGGTGGCTACGACGGGATT
B29: UGGAACG (DNA:RNA)
RNA: B1 RNA with G25U, U28A, A31G
DNA 1: CAATCTGAATTCCGGTCTCCC
DNA 2: TGGTGGCTACGACGGGATT
B30: CCGAACG (DNA:RNA)
RNA: B1 RNA with G25C, G26C, U28A, A31G
DNA 1: CAATCTGAATTCCGGTCTCCC
DNA 2: TGGTGGCTACGACGGGATT
B31: GUGAACG (DNA:RNA)
RNA: B1 RNA with G26U, U28A, A31G
DNA 1: CAATCTGAATTCCGGTCTCCC
DNA 2: TGGTGGCTACGACGGGATT
B32: CGGAACG (DNA:RNA)
RNA: B1 RNA with G25C, U28A, A31G
DNA 1: CAATCTGAATTCCGGTCTCCC
DNA 2: TGGTGGCTACGACGGGATT

Changes are numbered by the printed parent chain; changes in the protein carry UniProt numbers. The full ranking holds about 16,000 sequences; the median of “ka relative to ugcaugu” is about 0.0091, and the highest 2% start at about 0.032. The sample holds the highest values, similar sequences and a random draw of the others, so the mix is not that of the screen.

This assay concerns the target T1, RBFOX1 RRM. Briefly: EMSA; HiTS-Eq, 1 nM pool, 10 min; buffer printed only for the single-RNA assays: 10 mM Tris pH 7.5, 150 mM NaCl, 3.4 mM EDTA, 0.001% NP-40, 30 C. To be noted: tags: His6 N-terminal (pET28a); label: 5' 32P. In short, it runs like this:
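Purified RbFox RRM, wild type or mutant, was incubated for 10 min in 50 µL with 1 nM of a 5′-radiolabelled RNA pool carrying 7 randomized nucleotides, whose flanks were annealed to DNA oligonucleotides, over a series of increasing protein concentrations. Unbound RNA was resolved on 8% native PAGE, cut out, reverse-transcribed, barcoded by PCR and sequenced on an Illumina HiSeq 2500. Relative association constants were derived from changes in read counts for each RNA species versus the control reaction and normalised to the cognate motif.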
As to B1, the binding signal was 0.0112 KA relative to UGCAUGU.
The figure for B2 is 0.0158 KA relative to UGCAUGU; for B3 it is 0.00158 KA relative to UGCAUGU; for B4 it is 0.00794 KA relative to UGCAUGU.
For B5, the binding signal is 0.00489 KA relative to UGCAUGU.
On to B6, for which the binding signal was 0.00143 KA relative to UGCAUGU.
The figure for B7 is 0.0174 KA relative to UGCAUGU; for B8 it is 0.00539 KA relative to UGCAUGU.
The figure for B9 is 0.000872 KA relative to UGCAUGU; for B10 it is 0.00203 KA relative to UGCAUGU; for B11 it is 0.007 KA relative to UGCAUGU.
The figure for B12 is 0.044 KA relative to UGCAUGU; for B13 it is 0.018 KA relative to UGCAUGU; for B14 it is 0.0273 KA relative to UGCAUGU.
Regarding B15, the binding signal was 0.0229 KA relative to UGCAUGU.
The value for B16 was 0.0283 KA relative to UGCAUGU; that for B17 was 0.0333 KA relative to UGCAUGU; that for B18 was 0.0121 KA relative to UGCAUGU.
The figure for B19 is 0.0208 KA relative to UGCAUGU; for B20 it is 0.0107 KA relative to UGCAUGU; for B21 it is 0.00096 KA relative to UGCAUGU.
Consider B22, for which the binding signal was 0.0136 KA relative to UGCAUGU.
Consider B23, for which the binding signal was 0.0184 KA relative to UGCAUGU.
For the molecule B24, the binding signal is 0.0269 KA relative to UGCAUGU.
The value for B25 was 0.0367 KA relative to UGCAUGU; that for B26 was 0.0101 KA relative to UGCAUGU; that for B27 was 0.0165 KA relative to UGCAUGU.
The figure for B28 is 0.0248 KA relative to UGCAUGU; for B29 it is 0.0367 KA relative to UGCAUGU; for B30 it is 0.0118 KA relative to UGCAUGU.
Consider B31, for which the binding signal was 0.0163 KA relative to UGCAUGU.
With B32, the binding signal is 0.0344 KA relative to UGCAUGU.
